Test systems include DU-145 prostate; K-562 leukemia; MALME-3M melanoma; MDA-MB-231 breast; RXF 393 renal; SF-268 CNS; SF-295 CNS; SF-539 CNS; UACC-257 melanoma; M14 melanoma; HCT-15 colon; HT29 colon; SNB-75 CNS; SNB-19 CNS; U251 CNS; PC-3 prostate; UACC-62 melanoma; LOX IMVI melanoma; SK-MEL-28 melanoma; SK-MEL-5 melanoma.
Common to all, as to assay: NCI-60 one-dose screen, 48 h (100 = growth as untreated, 0 = no growth, -100 = all killed)
Conditions in all cases: 10 µM unless noted

SMILES strings stand for the structures. Compounds without any hit were thinned out: in the full panel of roughly 83,000, 20% have a hit.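 Step 1: grow cells in 96-well plates. Step 2: add test compound at a single concentration. Step 3: incubate 48 h. Step 4: record percent growth.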 Values without a mark were called inactive. Calls of active or inactive are those of the source. The calls were made as follows: active = growth percent below 10; inactive = the rest.

As to `CC(=O)OC1Oc2ccccc2-c2oc3nc(=N)n(C)c-3cc21` (configuration not stated), the growth in the assay on DU-145 prostate is 191%; with K-562 leukemia, 94.9%; in the assay with MALME-3M melanoma, 119%; in the assay with MDA-MB-231 breast, 112%; with RXF 393 renal it was 144%; in the assay with SF-268 CNS, 251%. In addition, the growth in the assay with SF-295 CNS is 125%; with SF-539 CNS it was 102%; in the assay on UACC-257 melanoma, 113%; in the assay with M14 melanoma, 98.7%; with HCT-15 colon, 104%; in the assay with HT29 colon it was 109%. The growth was 112% in the assay with SNB-75 CNS; 106% in the assay with SNB-19 CNS; 113% in the assay on U251 CNS; 97.4% with PC-3 prostate; 106% in the assay on UACC-62 melanoma; 103% with LOX IMVI melanoma. In addition, in the assay with SK-MEL-28 melanoma, the growth is 122%.
Regarding `CCN(CC)CCCC(C)Nc1cnc(C(=O)Nc2ccc(Cl)c3cccnc23)cn1` (configuration not stated), the growth is 53.1% in the assay with DU-145 prostate; -45.8% (active) with K-562 leukemia; -71.8% (active) with MALME-3M melanoma; -29.7% (active) in the assay with MDA-MB-231 breast; 18.7% in the assay with RXF 393 renal; 35.8% in the assay with SF-268 CNS. Further, the growth in the assay on SF-295 CNS is 63%; in the assay on SF-539 CNS it was -73.6% (active); in the assay with UACC-257 melanoma it was -33% (active); in the assay with M14 melanoma, -73.1% (active); in the assay with HCT-15 colon it was 3.73% (active); in the assay with HT29 colon, -49.4% (active). For the same compound, the growth is 41.7% in the assay on SNB-75 CNS; -35.3% (active) in the assay on U251 CNS; 39.4% in the assay on PC-3 prostate; -3.7% (active) in the assay on SK-MEL-5 melanoma; -52.4% (active) in the assay with UACC-62 melanoma; -83.9% (active) in the assay with LOX IMVI melanoma.
`NNC(=O)Cc1ccccc1`: the growth with DU-145 prostate was 104%; in the assay on K-562 leukemia it was 56.6%; with MALME-3M melanoma, 99.7%; with MDA-MB-231 breast it was 83.7%; with RXF 393 renal, 126%; with SF-268 CNS it was 86.4%. Besides, the growth with SF-295 CNS was 79.7%; with SF-539 CNS, 92.5%; with UACC-257 melanoma, 122%; in the assay with M14 melanoma, 74.5%; with HCT-15 colon it was 82.7%; in the assay on HT29 colon, 101%. Further, the growth in the assay with SNB-75 CNS was 77.8%; in the assay with SNB-19 CNS, 93.1%; with U251 CNS it was 91.8%; in the assay with PC-3 prostate, 56.9%; in the assay on SK-MEL-5 melanoma, 96.9%; in the assay with UACC-62 melanoma it was 45.8%. Also, the growth with LOX IMVI melanoma was 50.7%; in the assay on SK-MEL-28 melanoma it was 108%.
As to `N=C(N)c1ccc(-c2ccc(-c3cc(Cl)cc(Cl)c3)o2)nc1`, the growth in the assay with DU-145 prostate is -91.9% (active); with K-562 leukemia it was -65.6% (active); in the assay with MALME-3M melanoma, -58.9% (active); with MDA-MB-231 breast, -77.3% (active); in the assay with RXF 393 renal, 67%; in the assay with SF-268 CNS, -67.1% (active). Moreover, the growth in the assay with SF-539 CNS was -90.9% (active); with UACC-257 melanoma it was -81.1% (active); in the assay on M14 melanoma it was -76.4% (active); in the assay on HCT-15 colon, -67.1% (active); in the assay with HT29 colon it was -81.7% (active); in the assay with SNB-75 CNS, -90.7% (active). Further, the growth is -75.6% (active) with SNB-19 CNS; -88.3% (active) with U251 CNS; -29.7% (active) with PC-3 prostate; 34.7% in the assay with SK-MEL-5 melanoma; -86.2% (active) in the assay with UACC-62 melanoma; -86.7% (active) in the assay with LOX IMVI melanoma. In the assay with SK-MEL-28 melanoma, the growth was -79.2% (active).
On to `NC(=S)N/N=C(/c1cccs1)C1CC1`, for which the growth is 105% in the assay on DU-145 prostate; 69.3% in the assay on K-562 leukemia; 96% with MALME-3M melanoma; 91.4% in the assay on MDA-MB-231 breast; 102% in the assay with RXF 393 renal; 99.4% with SF-268 CNS. Moreover, the growth with SF-539 CNS is 95.7%; in the assay with UACC-257 melanoma, 39.4%; with M14 melanoma, 71.3%; in the assay with HCT-15 colon, 71%; in the assay on HT29 colon it was 58.4%; in the assay on SNB-75 CNS, 77.2%. Moreover, the growth in the assay on SNB-19 CNS is 100%; in the assay with U251 CNS, 72.9%; in the assay on PC-3 prostate it was 63.5%; in the assay with SK-MEL-5 melanoma, 106%; with UACC-62 melanoma, 98.8%; with LOX IMVI melanoma, 68.3%. In addition, the growth in the assay on SK-MEL-28 melanoma is 101%.
In the case of `OC(c1cc(-c2ccc(C(F)(F)F)cc2)nc(-c2ccc(C(F)(F)F)cc2)c1)C1CCCCN1` (configuration not stated), the growth in the assay with DU-145 prostate is -94.9% (active); in the assay on K-562 leukemia it was -73.6% (active); in the assay on MALME-3M melanoma, -64.7% (active); in the assay on MDA-MB-231 breast, -71% (active); in the assay on RXF 393 renal, -86% (active); in the assay with SF-268 CNS, -83.9% (active). Moreover, the growth with SF-539 CNS is -77.3% (active); in the assay with UACC-257 melanoma, -76% (active); in the assay with M14 melanoma, -80.1% (active); in the assay on HCT-15 colon, -71% (active); in the assay on HT29 colon, -81.7% (active); with SNB-75 CNS, -82.9% (active). Besides, the growth in the assay on SNB-19 CNS is -66.2% (active); with U251 CNS it was -85% (active); in the assay on PC-3 prostate, -86.1% (active); in the assay with SK-MEL-5 melanoma it was -78.2% (active); in the assay on UACC-62 melanoma it was -84.3% (active); with LOX IMVI melanoma, -65.8% (active). The growth in the assay with SK-MEL-28 melanoma is -88.5% (active).
Consider `C=C(CN1CC=CCC1)[C@@H]1CC[C@]2(C(=O)OC)CC[C@]3(C)[C@H](CC[C@@H]4[C@@]5(C)CC[C@H](OC(C)=O)C(C)(C)[C@@H]5CC[C@]43C)[C@@H]12`, for which the growth in the assay on DU-145 prostate was 107%; in the assay on K-562 leukemia it was 57.9%; in the assay with MALME-3M melanoma it was 92.9%; with MDA-MB-231 breast it was 99.2%; in the assay with RXF 393 renal, 101%; with SF-268 CNS, 92.5%. Moreover, the growth in the assay on SF-539 CNS is 93.3%; in the assay on UACC-257 melanoma, 91.9%; with M14 melanoma, 86.1%; in the assay on HCT-15 colon, 105%; with HT29 colon it was 75.3%; with SNB-75 CNS, 88.4%. In addition, the growth in the assay with SNB-19 CNS was 86%; with U251 CNS it was 83.2%; in the assay on PC-3 prostate, 61.4%; in the assay on SK-MEL-5 melanoma it was 90.3%; with UACC-62 melanoma, 80.7%; in the assay on LOX IMVI melanoma, 99.7%. The growth in the assay on SK-MEL-28 melanoma is 94.9%.
For `COc1ccc(-c2nnc(SCC(=O)Nc3ccc(C(=O)/C=C/c4ccc(Cl)cc4)cc3)n2-c2ccccc2)cc1`, the growth was 101% in the assay with DU-145 prostate; 96.7% in the assay on K-562 leukemia; 112% with MALME-3M melanoma; 79.6% in the assay with MDA-MB-231 breast; 106% with RXF 393 renal; 91% in the assay on SF-268 CNS. For the same compound, the growth in the assay on SF-539 CNS is 101%; in the assay with UACC-257 melanoma, 115%; in the assay on M14 melanoma it was 85.9%; in the assay with HCT-15 colon it was 94.7%; with HT29 colon, 99.2%; with SNB-75 CNS it was 86.5%. In addition, the growth in the assay with SNB-19 CNS is 99.6%; in the assay on U251 CNS, 85.8%; in the assay on PC-3 prostate it was 87.9%; in the assay with SK-MEL-5 melanoma, 92.1%; in the assay with UACC-62 melanoma, 83.7%; in the assay on LOX IMVI melanoma, 103%. For the same compound, the growth in the assay on SK-MEL-28 melanoma is 101%.
